High-throughput results: PubChem, several laboratories
This is a sample that favours compounds with a hit; in the whole collection about 4% have one here.
697 NFkB inh: inhibitors of PMA/ionomycin-induced NF-kB reporter, 697 cells, primary screen, B-cell NF-kB inhibitor project, cell-based, luminescence, uHTS | 697 B-cell NF-kB luciferase reporter, 16 h | inhibition, % at 4 µM | 330,000 compounds, 0.33% hits | AID 435022, 2010; in the data active = inhibition above about 35%
Mdm2-MdmX inh: inhibitors of human Mdm2-MdmX association, primary screen, cell-based, luminescence, split luciferase, SaOS-2, uHTS | SaOS-2 split-luciferase Mdm2/MdmX complementation | inhibition, % at 8 µM | Protein Mdm4 (Homo sapiens) + E3 ubiquitin-protein ligase Mdm2 (Homo sapiens), … | 330,000 compounds, 3% hits;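 active = inhibition of at least 50% at 8 µM in the primary screen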
Jurkat NFkB inh: inhibitors of induced NF-kB luciferase reporter, primary screen, TCR NF-kB activation inhibitor project, cell-based, luminescence, uHTS; Jurkat, PMA/ionomycin-induced NF-kB luciferase reporter; inhibition, % at 4 µM; 330,000 compounds, 0.53% hits; AID 435003, 2010; in the data active = inhibition above about 50%
Beta cell apopt: inhibitors of cytokine-induced beta cell apoptosis, primary screen, luminescence. INS-1E cytokine-induced death, ATP luminescence, 48 h; percent of positive-control rescue, neutral wells zero. protection from apoptosis, % (test concentration not listed). 300,000 compounds, 0.8% hits. AID 435005, 2010;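 active = Every replicate reaches about 75%, or at least half do and their mean reaches it too, limit read from the data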;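 note: 0% = cytokine-treated negative control wells and 100% = positive control rescue; higher means more ATP so stronger rescue from cytokine killing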
Gli-Sufu antag: Gli-Sufu pathway antagonists, primary screen, luciferase luminescence, Sufu-KO-LIGHT cells, uHTS. inhibition, % at 5 µM. 340,000 compounds, 0.74% hits. Sufu-KO-LIGHT fibroblasts, Gli luciferase reporter luminescence;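 active = inhibition above about 55%, limit read from the data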;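 note: 0% = DMSO-treated cells and 100% = wells with medium but no cells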
Mdm2-MdmX conf: Mdm2-MdmX complex disruptors, retested hits, confirmation, luminescence, single concentration. shares compounds with Mdm2-MdmX inh. Mdm2-MdmX binding, luminescent assay. inhibition, % at 8 µM. 10,000 compounds, 55% hits. AID 489028, 2010; in the data active = inhibition above about 40%
FLuc counter: full-length luciferase signal inhibition, confirmation, counter-screen for Mdm2/MdmX interaction inhibitor project, cell-based, single concentration, SaOS-2; shares compounds with Mdm2-MdmX inh; SaOS-2 full-length luciferase counterscreen, luminescence; inhibition, % at 8 µM; 6,200 compounds, 77% hits;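 active = mean inhibition at 8 µM reaching about 37%, which flags the compound as non-specific, limit read from the data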;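 note: p53-null SaOS-2 cells with luciferase driven by a doxycycline-inducible promoter; compound on cells about two nights before reading with doxycycline added after day one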
An asterisk follows results filed as active; x = not tested or not shown.

SMILES | 697 NFkB inh | Mdm2-MdmX inh | Jurkat NFkB inh | Beta cell apopt | Gli-Sufu antag | Mdm2-MdmX conf | FLuc counter
Cc1ccc(-c2nnn3c2nc(NC(C)C)c2ccccc23)cc1 | -25 | 32 | -12 | 4 | 9 | x | x
COc1ccc(C2CC(c3ccccc3)=NN2c2ccc(S(N)(=O)=O)cc2)cc1 (centres undefined) | 7 | 42 | 6 | 6 | 3 | x | x
C/C=C(\C)C(=O)OC1CC(C)(C)C[C@H]2C3=CC[C@@H]4[C@@]5(C)CCC(O[C@@H]6O[C@@H](C(=O)O)[C@@H](O)C(O[C@@H]7OC[C@H](O)[C@@H](O)[C@@H]7O[C@@H]7OC(CO)C(O)[C@@H](O)[C@@H]7O)C6O[C@@H]6OC(CO)C(O)C(O)C6O)[C@@](C)(CO)[C@@H]5CC[C@]4(C)[C@]3(C)CC(O)[C@@]12CO (some centres undefined) | 12 | 55* | 11 | -1 | -3 | 32 | 48*
COc1ccc(CNC(=O)c2c(N)n(CCCN3CCOCC3)c3nc4ccccc4nc23)cc1 | -4 | 56* | -12 | 42 | 18 | 26 | x
CCCCCCCCCCOC(=O)Cn1c(COc2ccccc2)[n+](C)c2ccccc21 | -3 | 69* | 8 | 129* | 62* | 72* | 20
CN(C)CCNC=C(C(=O)Nc1ccc(Cl)cc1Cl)C(=O)Nc1ccc(Cl)cc1Cl | 6 | 76* | 14 | 9 | -10 | 39 | x
CC(C)NC(=O)C1CCN(C2CCN(C(=O)c3ccc4cccc(F)c4n3)CC2)CC1 | 6 | 35 | 18 | -6 | 3 | x | x
O=S(Cc1ccc(Br)cc1)Cc1nnc(SCc2ccc(Cl)cc2)n1-c1ccccc1 (centres undefined) | 0 | 50* | 37 | 40 | 22 | 40 | 70*
Cc1cc(C(=O)Nc2ccc3c(c2)CCC3)ccc1[N+](=O)[O-] | -150 | -122 | -136 | 4 | -67 | x | x
CCOC(=O)c1cc(-c2ccccc2)sc1NC(=O)COC(=O)c1ccc(Cl)c(S(N)(=O)=O)c1 | -13 | 54* | -22 | 5 | -7 | 82* | 88*
Cc1cccc(NC(=O)c2ccc(Cl)c(S(=O)(=O)N3CCc4ccccc43)c2)n1 | -15 | 27 | -16 | -5 | -13 | x | x
CCOC(=O)c1c(NC(=O)COc2cccc3c2CCN(CC)C3=O)sc2c1CCC2 | -10 | 60* | 5 | -3 | 14 | 19 | x
CN(C)CCCNC(=O)C[C@H]1C[C@H](C(=O)N2CCCCC2)[C@@]2(CCc3ccccc3)c3[nH]c4cc(-c5ccco5)ccc4c3CCN2C1=O | 4 | 59* | x | x | 17 | 53* | 45*
CC(=O)Nc1ccc2c(c1)n(C)c(=O)n2C | 7 | 66* | -5 | -3 | 2 | 10 | x
O=C(NC(=S)Nc1cc(C(F)(F)F)ccc1N1CCOCC1)c1sc2ccccc2c1Cl | -28 | 50* | -2 | 8 | -1 | 19 | x
Cn1c(N)c(C(=O)COC(=O)c2cc(-c3ccco3)nc3ccccc23)c(=O)n(Cc2ccccc2)c1=O | 14 | 24 | -11 | -4 | x | x | x
COc1ccc(/C=C2\CCC/C(=C\C=N\N(C)C)C2=O)cc1 | -12 | 95* | -4 | -10 | 18 | 51* | 29
COc1ccc(C(CNC(=O)CCNS(=O)(=O)c2ccccc2C(F)(F)F)N2CCOCC2)cc1 (centres undefined) | x | x | x | x | 1 | x | x
O=C(N/N=C/c1cccc([N+](=O)[O-])c1)c1cc(-c2ccc3c4c(cccc24)CC3)n[nH]1 | -44 | 4 | -24 | 5 | -2 | x | x
Cc1cc(C)c2nc(N3CCC(C(=O)NCC4CCCO4)CC3)sc2c1 (centres undefined) | -37 | -10 | 8 | 2 | -7 | x | x
Cc1cc(Nc2ccccc2)n(-c2nc3ccccc3[nH]2)n1 | 15 | 53* | 2 | 31 | 21 | 18 | x
CS(=O)(=O)N(CC(=O)Nc1ccccc1-c1ccccc1)c1ccc(F)cc1 | 5 | -21 | -2 | -5 | 4 | x | x
